# Measurements published in PubChem BioAssay (NCATS).
# Where “and” joins values, the source holds several entries; their conditions need not be identical. Identical values can stand only once. Results filed as inconclusive are left out. Entries that show only a call come without a potency. Calls of active or inactive are those of the source. Unless noted, the call rests on the fitted dose curve; in most records, active means well fitted curve in the direction sought with a large enough effect; inconclusive means small, poorly fitted or top-dose-only effect, or another doubt; inactive means no such curve, though single readings can be large; an effect the other way counts as inactive or inconclusive.
# Tests used:
# [1] = Primary qHTS for small molecule stabilizers of the endoplasmic reticulum resident proteome: Secreted ER Calcium Modulated Protein (SERCaMP) assay (AID 1508630)
# Summary of the method: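 The SH-SY5Y reporter protocol was run at 3 concentrations up to 38.3 uM (primary) or 11 concentrations (follow-up): 16 h compound, 100 nM thapsigargin for 4 h, then extracellular luciferase luminescence.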
# [2] = target: Cytochrome P450 2C9 (Homo sapiens) (UniProt P11712); test: Cytochrome P450 family 2 subfamily C member 9 (CYP2C9) small molecule antagonists: luciferase biochemical (cell-free) qHTS assay (AID 1645842; active means well fitted curve in the direction sought with a large enough effect in the repeat runs; an effect the other way counts as inactive or inconclusive; further: nearly all actives have a fitted effect of over 55% in size; further: potency means the concentration at half of the fitted maximal effect)
# Summary of the method: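 P450-Glo CYP2C9 system: proluciferin substrate with enzyme in mix containing 0.4% BSA, 10 min at room temperature, then NADPH regeneration solution added and incubated 1 h at 37C. Detection reagent stopped reaction; luminescence read after 20 min as RLU.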
# [3] = Primary qHTS for inhibitors of nuclear receptor binding SET domain protein 2 (NSD2) in an isogenic RCH-ACV NSD2 p.E1099K mutant (9B) (AID 1645876); further: nearly all actives have a fitted effect of over 70% in size; further: potency means the concentration at half of the fitted maximal effect
# [4] = Primary qHTS for inhibitors of nuclear receptor binding SET domain protein 2 (NSD2) in an RCH-ACV wild type WT cells (2C) (AID 1645877); further: nearly all actives have a fitted effect of over 70% in size; further: potency means the concentration at half of the fitted maximal effect
# [5] = target: Cytochrome P450 2D6 (Homo sapiens) (UniProt P10635); test: Cytochrome P450 family 2 subfamily D member 6 (CYP2D6) small molecule antagonists: luciferase biochemical (cell-free) qHTS assay (AID 1645840; active means well fitted curve in the direction sought with a large enough effect in the repeat runs; an effect the other way counts as inactive or inconclusive; further: nearly all actives have a fitted effect of over 55% in size; further: potency means the concentration at half of the fitted maximal effect)
# Summary of the method: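 P450-Glo CYP2D6 system: proluciferin substrate converted by enzyme to luciferin, read by luminescence proportional to activity. Enzyme-substrate mix with compound 10 min at room temperature, then NADPH regeneration 1 h before detection reagent.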
# Cytochrome P450 2C9 (Homo sapiens), sequence (P11712 whole entry, looked up): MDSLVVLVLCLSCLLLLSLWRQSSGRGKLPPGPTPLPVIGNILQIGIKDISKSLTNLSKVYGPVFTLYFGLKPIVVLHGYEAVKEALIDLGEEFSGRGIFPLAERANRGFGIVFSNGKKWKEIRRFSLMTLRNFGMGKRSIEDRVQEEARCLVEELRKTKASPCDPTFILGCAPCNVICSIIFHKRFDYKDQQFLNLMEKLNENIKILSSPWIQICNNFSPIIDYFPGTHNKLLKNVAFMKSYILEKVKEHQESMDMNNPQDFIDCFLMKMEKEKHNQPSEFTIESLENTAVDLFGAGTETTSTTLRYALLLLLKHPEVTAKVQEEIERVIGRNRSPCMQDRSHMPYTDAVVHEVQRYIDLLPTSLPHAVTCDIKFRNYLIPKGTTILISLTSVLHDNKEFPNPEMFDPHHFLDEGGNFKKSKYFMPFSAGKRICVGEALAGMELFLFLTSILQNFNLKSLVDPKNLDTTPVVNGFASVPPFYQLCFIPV
# Cytochrome P450 2D6 (Homo sapiens), sequence (P10635 whole entry, looked up): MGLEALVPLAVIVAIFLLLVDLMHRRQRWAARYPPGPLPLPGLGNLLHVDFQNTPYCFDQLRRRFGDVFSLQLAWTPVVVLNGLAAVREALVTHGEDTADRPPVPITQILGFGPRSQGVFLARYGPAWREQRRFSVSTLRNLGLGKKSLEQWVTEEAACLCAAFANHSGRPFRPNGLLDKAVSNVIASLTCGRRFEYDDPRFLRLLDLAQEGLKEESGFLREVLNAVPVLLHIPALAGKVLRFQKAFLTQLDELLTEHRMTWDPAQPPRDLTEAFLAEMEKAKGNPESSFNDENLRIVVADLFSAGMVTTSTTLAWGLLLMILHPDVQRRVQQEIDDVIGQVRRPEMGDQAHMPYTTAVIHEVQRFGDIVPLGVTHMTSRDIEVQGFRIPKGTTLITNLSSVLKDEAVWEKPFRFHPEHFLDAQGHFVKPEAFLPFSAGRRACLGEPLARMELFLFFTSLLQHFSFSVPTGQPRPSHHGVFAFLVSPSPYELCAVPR
Structure (SMILES),Potency [1],Potency [2],Potency [3],Potency [4],Potency [5]
Cc1cccc2c1CC[C@H](CN1CCC(c3c(Cl)cccc3Cl)CC1)C[C@@H]2O,inactive,9.52 µM (active),10.3 µM (active),,
Cn1cnc(-c2cc3nccc(Oc4ccc(NC(=S)NC(=O)Cc5ccccc5)cc4F)c3s2)c1,inactive,1.9 µM (active),5.15 µM (active) and 2.95 µM (active),5.78 µM (active) and 3.32 µM (active),
Cc1ccccc1C(=O)c1ccc(Nc2ccc(Br)cc2N)cc1Cl,inactive,10.7 µM (active),16.6 µM (active) and 5.78 µM (active),10.5 µM (active) and 9.2 µM (active),
Cc1cn([C@@H]2C[C@@H](O)[C@H](CO)O2)c(=O)[nH]c1=O,inactive,inactive,inactive,inactive,
O=C(CO)N1CCC(c2[nH]nc(-c3ccc(Cl)cc3)c2-c2ccncn2)CC1,inactive,6.74 µM (active),inactive,,
Cc1ccccc1-n1c(Cn2nc(-c3cccc(O)c3)c3c(N)ncnc32)nc2cccc(C)c2c1=O,inactive,2.13 µM (active),0.186 µM (active),,
CC(C)(C)c1nc(-c2cccc(NS(=O)(=O)c3c(F)cccc3F)c2F)c(-c2ccnc(N)n2)s1,inactive,6.74 µM (active),5.9 µM (active),4.68 µM (active),
CC(C)CN(C[C@@H](O)[C@H](Cc1ccccc1)NC(=O)O[C@H]1CO[C@H]2OCC[C@H]21)S(=O)(=O)c1ccc(N)cc1,inactive,7.56 µM (active),,,
COc1ccc(-c2ccc3ncc4c(c3c2)n(-c2ccc(N3CCNCC3)c(C(F)(F)F)c2)c(=O)n4C)cn1,inactive,,5.2 nM (active) and 14.6 nM (active) and 13.2 nM (active),7.3 nM (active) and 14.6 nM (active) and 18.6 nM (active),inactive
O=C(c1ccc(C(=O)N2CCC(N3CCCC3)CC2)c(Nc2ccccc2)c1)N1CCC(N2CCCC2)CC1,inactive,inactive,inactive,,
Cc1csc(-c2nnc(Nc3ccc(Oc4ncccc4-c4ccnc(N)n4)cc3)c3ccccc23)c1,inactive,12 µM (active),,,
CNC(=O)c1ccc2c(C(=Nc3cccc(CN(C)C)c3)c3ccccc3)c(O)[nH]c2c1,inactive,inactive,16.3 µM (active) and 13.2 µM (active),,
C[C@H](c1ccc(F)cc1CCCC(=O)O)N(c1cc(F)ccc1F)S(=O)(=O)c1ccc(Cl)cc1,inactive,8.49 µM (active),,,
C[C@@H]1CCO[C@H]2Cn3cc(C(=O)NCc4ccc(F)cc4F)c(=O)c(O)c3C(=O)N12,inactive,inactive,20.5 µM (active),,
COc1ccc(CCC(=O)Nc2nc3ccc(Cl)cc3s2)cc1OC,inactive,6.01 µM (active),inactive,inactive,
Clc1ccc(COC(Cn2ccnc2)c2ccc(Cl)cc2Cl)c(Cl)c1 (configuration not stated),inactive,0.19 µM (active),,,
CC1(C)CC(=O)c2c(C(F)(F)F)nn(-c3ccc(C(N)=O)c(NC4CCC(O)CC4)c3)c2C1 (configuration not stated),inactive,6.01 µM (active),57.8 nM (active) and 83.3 nM (active),57.8 nM (active) and 83.3 nM (active),
CC(C)C[C@@H](C(=O)N[C@H](C(=O)OC1CCCC1)c1ccccc1)[C@H](O)C(=O)NO,inactive,5.35 µM (active),14.8 µM (active),14.8 µM (active),
Cc1nn(Cc2ccccc2Cl)c(C)c1CN(C)CC(O)COc1ccc(Cl)cc1 (configuration not stated),inactive,inactive,18.6 µM (active),14.8 µM (active),
CNc1nc(Nc2ccc(C(=O)N3CCOCC3)cc2OC)ncc1Cl,inactive,inactive,,,
CNC(=O)[C@H](Cc1ccccc1)NC(=O)[C@H](CC(C)C)[C@H](CSc1cccs1)C(=O)NO,inactive,inactive,inactive,inactive,
Nc1ncnc2c1c(-c1cccc(OCc3ccccc3)c1)cn2C1CC(CN2CCC2)C1 (configuration not stated),inactive,,4.59 µM (active),,12 µM (active)
CCn1c(-c2nonc2N)nc2cncc(CNC3CCNCC3)c21,inactive,inactive,12.9 µM (active),,
Cc1cnc(Nc2cccc(CN3CCOCC3)c2)nc1Nc1cccc(S(=O)(=O)NC(C)(C)C)c1,inactive,5.35 µM (active),0.515 µM (active),,
O=C(Nc1ccc(OC(F)(F)F)cc1)c1sccc1NCc1ccnc2ccccc12,inactive,7.56 µM (active),16.6 µM (active) and 14.6 µM (active),,
CCC(=O)N1CCN(c2ccc(-n3c(=O)ccc4cnc5ccc(-c6cnc7ccccc7c6)cc5c43)cc2C(F)(F)F)CC1,inactive,10.7 µM (active),13.3 nM (active) and 12.9 nM (active),13.3 nM (active) and 20.4 nM (active),
Cc1ccc2c(=O)c3cccc(CC(=O)O)c3oc2c1C,inactive,,inactive,,
O=C(CC12CC3CC(CC(C3)C1)C2)Nc1cccc2nc(NCCNCCO)ccc12,inactive,inactive,20.9 µM (active),20.9 µM (active),
Nc1ncnc2c1ncn2[C@@H]1O[C@H](CO)[C@@H](O)[C@@H]1O,inactive,,16.6 µM (active),,
